Assay results reported in PubChem BioAssay (EPA / NIEHS).
Active and inactive are the calls of the source. The calls were made as follows: active = hit-call score of the fitted dose curve at least 0.9, where 1 is the maximum; inactive = score below 0.9.

These molecules were tested on E-selectin (Homo sapiens) (UniProt P16581) (assay: BSK_LPS_Eselectin: BioMAP Diversity Plus: LPS Assay for Eselectin Biomarker Activity (AID 2283077)). Conditions: primary human HUVEC with PBMC; actives raise or lower the signal.
Sequence of E-selectin (Homo sapiens) (P16581 whole entry, looked up): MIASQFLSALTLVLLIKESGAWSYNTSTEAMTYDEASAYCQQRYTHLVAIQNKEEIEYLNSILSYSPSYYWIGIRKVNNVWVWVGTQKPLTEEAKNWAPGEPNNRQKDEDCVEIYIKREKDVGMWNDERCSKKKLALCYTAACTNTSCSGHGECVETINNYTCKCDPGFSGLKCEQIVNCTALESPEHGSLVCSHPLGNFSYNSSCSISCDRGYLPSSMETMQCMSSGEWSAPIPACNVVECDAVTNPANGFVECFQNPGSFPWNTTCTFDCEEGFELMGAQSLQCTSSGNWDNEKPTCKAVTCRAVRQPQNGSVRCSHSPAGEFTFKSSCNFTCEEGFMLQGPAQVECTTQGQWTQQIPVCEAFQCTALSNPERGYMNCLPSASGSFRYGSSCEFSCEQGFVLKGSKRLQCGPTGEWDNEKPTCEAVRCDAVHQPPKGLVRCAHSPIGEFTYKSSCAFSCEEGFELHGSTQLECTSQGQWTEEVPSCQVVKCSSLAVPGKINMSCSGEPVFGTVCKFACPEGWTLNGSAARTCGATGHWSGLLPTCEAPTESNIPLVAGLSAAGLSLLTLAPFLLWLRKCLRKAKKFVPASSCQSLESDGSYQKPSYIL
Procedure: BSK_LPS is a cell-based, multiplexed-readout assay that uses umbilical vein endothelium and peripheral blood mononuclear cells, a human vascular primary cell co-culture, with measurements taken at 24 hours after chemical dosing in a 96-well plate.BSK_LPS_Eselectin is an assay component measured in the BSK_LPS assay. It measures E-selectin antibody related to regulation of gene expression using ELISA technology.Data from the assay component BSK_LPS_Eselectin was analyzed into 1 assay endpoint. This assay endpoint, BSK_LPS_Eselectin, was analyzed with bidirectional fitting relative to DMSO as the negative control and baseline of activity. Using a type of binding reporter, gain or loss-of-signal activity can be used to understand changes in the signaling as they relate to the gene SELE. Furthermore, this assay endpoint can be referred to as a primary readout, because this assay has produced multiple assay endpoints where this one serves a signaling function. To generalize the intended target to other relatable targets, this assay endpoint is annotated to the cell adhesion molecules intended target family, where the subfamily is selectins.
The levels of cell surface (or secreted, indicated by the prefix "s") biomarker endpoints were measured by ELISA. Overt cytotoxicity to cells in confluent adherent cultures (all systems other than the BT system) was assessed by measuring total protein levels using sulforhodamine B (SRB) staining in parallel cultures at the time of biomarker measurements, indicated as SRB endpoints. For proliferation assays for adherent cell types, individual cell types are cultured at sub-confluence and relative cell numbers quantified by SRB staining at time points optimized for each system (48 h: 3C and CASM3C systems; 72 h: BT and HDF3CGF systems; 96 h: SAg system). SRB was performed by staining cells with 0.1% SRB after fixation with 10% TCA and reading wells at 560 nm.Viability and proliferation of PBMC (T cells) was quantified by Alamar Blue reduction for the SAg and BT systems. For PBMC viability (referred to as PBMC Cytotoxicity within the assay endpoint names), cells were plated (75,000/well in a 96-well plate) and then chemical samples added for 1 h before addition of activators, SEB and TSST-1 (20 ng/mL final concentration each). Cells were incubated for 90 h. Then, Alamar Blue (20 uL/well) (Invitrogen, Cat DAL1100) was added for 6 h, and the plates were read with a fluorescence microplate reader at 546/580 nm (excitation/emission). For PBMC proliferation, cells were plated and activated as above but incubated for only 16 h prior to addition of Alamar Blue. Plates were read after 6 h.
With `CCOP(=O)(OCC)Oc1nc(Cl)c(Cl)cc1Cl` the outcome was “inactive”.
In the case of `N#Cc1c(Cl)cccc1Cl`, the AC50 is reported as 0.0841 µM (active).
With `O=P(O)(O)CCCl` the outcome was “inactive”.
`CC(C)Oc1cccc(NC(=O)c2ccccc2C(F)(F)F)c1` was tested, and the outcome was “inactive”.
In the case of `Cc1cc(C)nc(Nc2ccccc2)n1`, the outcome is reported as “inactive”.
`COc1cc(Cl)c(OC)cc1Cl` was tested, and the outcome was “inactive”.
`COP(=S)(OC)Oc1ccc([N+](=O)[O-])c(C)c1` was tested, and the outcome was “inactive”.
`CNC(=O)Oc1cccc2ccccc12` was tested, and the outcome was “inactive”.
`CCOc1nc(F)cc2nc(S(=O)(=O)Nc3c(Cl)cccc3Cl)nn12` was tested, and the AC50 was 20 µM (active).
In the case of `O=C(Nc1ccccc1-c1ccc(Cl)cc1)c1cccnc1Cl`, the outcome is reported as “inactive”.
`CCCCC(O)(Cn1cncn1)c1ccc(Cl)cc1Cl` (stereo not given) was tested, and the outcome was “inactive”.
With `CC1(C)C(C=C(Cl)Cl)C1C(=O)OC(C#N)c1cccc(Oc2ccccc2)c1` (stereo not given) the outcome was “inactive”.
For `CCN(CC)C(=O)C(C)Oc1cccc2ccccc12` (stereo not given), the outcome was “inactive”.
In the case of `CCCCC(C#N)(Cn1cncn1)c1ccc(Cl)cc1` (stereo not given), the outcome is reported as “inactive”.
With `CN/C(=N\[N+](=O)[O-])NCc1cnc(Cl)s1` the outcome was “inactive”.
With `CCSC(=O)N1CCCCCC1` the outcome was “inactive”.
In the case of `CC1(C)CCC(=Cc2ccc(Cl)cc2)C1(O)Cn1cncn1` (stereo not given), the outcome is reported as “inactive”.
`Nc1c(Cl)c(F)nc(OCC(=O)O)c1Cl` was tested, and the outcome was “inactive”.
In the case of `Cc1cnc(C2=NC(C)(C(C)C)C(=O)N2)c(C(=O)O)c1` (stereo not given), the outcome is reported as “inactive”.
`O=c1n(Cl)c(=O)n(Cl)c(=O)n1Cl` was tested, and the outcome was “inactive”.
In the case of `COCC(C)N(C(=O)CCl)c1c(C)csc1C` (stereo not given), the outcome is reported as “inactive”.
`CNC(=O)N(C)c1nnc(C(C)(C)C)s1` was tested, and the outcome was “inactive”.
With `Nc1cnn(-c2ccccc2)c(=O)c1Cl` the outcome was “inactive”.
`CCN(CC)c1nc(C)cc(OP(=S)(OC)OC)n1` was tested, and the outcome was “inactive”.
For `Clc1nc(Cl)nc(Nc2ccccc2Cl)n1`, the outcome was “inactive”.
For `COP(=S)(OC)SCn1nnc2ccccc2c1=O`, the outcome was “inactive”.
For `Cc1ccc(N=CN(C)C=Nc2ccc(C)cc2C)c(C)c1`, the AC50 was 31.1 µM (active).
For `N#Cc1c[nH]cc1-c1cccc2c1OC(F)(F)O2`, the outcome was “inactive”.
For `O=C(O)c1c(Cl)ccc2cc(Cl)cnc12`, the outcome was “inactive”.
For `CCCC(=NOCC)C1=C(O)CC(CC(C)SCC)CC1=O` (stereo not given), the outcome was “inactive”.
With `COC(=O)NS(=O)(=O)c1ccc(N)cc1` the outcome was “inactive”.
With `CCOC(=O)C(C)OC(=O)c1cc(Oc2ccc(C(F)(F)F)cc2Cl)ccc1[N+](=O)[O-]` (stereo not given) the outcome was “inactive”.
In the case of `CC(C)=CC1C(C(=O)OCc2coc(Cc3ccccc3)c2)C1(C)C` (stereo not given), the AC50 is reported as 12.1 µM (active).
`CCOc1cc(C(C)(C)C)ccc1C1COC(c2c(F)cccc2F)=N1` (stereo not given) was tested, and the AC50 was 33.2 µM (active).
`CS(=O)(=O)c1ccc(C(=O)C2C(=O)CCCC2=O)c([N+](=O)[O-])c1` was tested, and the outcome was “inactive”.
`CC(C)NC(=O)N1CC(=O)N(c2cc(Cl)cc(Cl)c2)C1=O` was tested, and the outcome was “inactive”.
With `COC(=O)N(C(=O)N1CO[C@@]2(C(=O)OC)Cc3cc(Cl)ccc3C2=N1)c1ccc(OC(F)(F)F)cc1` the outcome was “inactive”.
For `C=CCOC(=O)C(C)(C)OC(=O)c1cc(-n2c(=O)cc(C(F)(F)F)n(C)c2=O)ccc1Cl`, the outcome was “inactive”.
`CCNC(=O)NC(=O)C(C#N)=NOC` was tested, and the outcome was “inactive”.
`CC(C)(C)C(=O)C(Oc1ccc(Cl)cc1)n1cncn1` (stereo not given) was tested, and the outcome was “inactive”.
